Molecules are shown by their SMILES. About 83,000 compounds went through this panel and 20% of them were active in at least one assay; those are over-represented in the sample as a whole.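 Compound tested at a single concentration for 48 hours in 96-well plates; a percent growth value below 10 was scored as active.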 Unmarked numbers belong to inactive results. Active and inactive are the calls of the source.

What all share (test): NCI-60 one-dose screen, 48 h (100 = growth as untreated, 0 = no growth, -100 = all killed)
Common to all, as to details: 10 µM unless noted

Experiment [1] deals with SR leukemia.
The test system of experiment [2] is RPMI-8226 leukemia.
For experiment [3], the system named is OVCAR-5 ovarian.
For experiment [4], the system named is OVCAR-4 ovarian.
For experiment [5], the system named is SK-OV-3 ovarian.
Experiment [6] deals with IGROV1 ovarian.
Experiment [7] concerns OVCAR-3 ovarian.
In experiment [8] the test system is HS 578T breast.
For experiment [9], the system named is NCI/ADR-RES ovarian.
Experiment [10] relates to OVCAR-8 ovarian.

On to `C=CCC(OC(C)=O)c1ccc(C(C)C)cc1` (stereo not drawn), for which the growth in experiment [1] was 116%; in [2], 108%; in experiment [3], 109%; in experiment [4] it was 113%; in [5], 115%; in experiment [6], 123%. The growth in experiment [7] was 162%; in [8], 109%; in [9], 107%.
Turning to `COC1OC(CO)C(OC)C(O)C1O` (stereo not drawn), the growth is 93.8% in experiment [1]; 101% in [2]; 105% in experiment [10]; 98.5% in [4]; 105% in experiment [5]; 102% in experiment [6]. The growth in experiment [7] is 112%; in [8], 112%; in [9], 93.5%.
Turning to `O=C(c1cccc(C(=O)c2ccc3c4c(cccc24)C(=O)N(c2ccccc2)C3=O)c1)c1ccc2c3c(cccc13)C(=O)N(c1ccccc1)C2=O`, the growth is 57.4% in experiment [1]; 72.4% in experiment [2]; 111% in experiment [3]; 77.4% in [4]; 102% in [5]; 104% in experiment [6]. Also, the growth in [7] was 98.8%; in experiment [8], 97.6%; in [9] it was 96.9%.
Regarding `Clc1cccc(Cl)c1C1CSc2ccccc2N=C1c1ccccc1` (stereo not drawn), the growth in [1] is -14% (active); in experiment [2] it was -14.8% (active); in [3], 101%; in experiment [4], 73%; in [5], 96.5%; in experiment [6], 91.8%. Also, the growth in experiment [7] is 69.6%; in experiment [8], 88.1%; in [9], 73.3%.
For `NC(=O)OCCO`, the growth in experiment [1] was 94.5%; in [2] it was 104%; in experiment [3], 107%; in experiment [4] it was 109%; in experiment [5] it was 105%; in experiment [6], 108%. The growth in [7] is 102%; in experiment [8], 99.2%; in [9] it was 105%.
As for `CCCOCc1cn[nH]n1`, the growth is 99.2% in experiment [1]; 111% in experiment [2]; 102% in experiment [10]; 110% in [4]; 109% in experiment [5]; 113% in experiment [6]. In addition, the growth in experiment [7] was 108%; in [8] it was 114%; in [9], 106%.
Take `CCOc1ccncc1[N+](=O)[O-]`: the growth in [1] was 102%; in experiment [2], 112%; in [10] it was 97.5%; in [4], 116%; in [5], 110%; in experiment [6], 118%. Besides, the growth in [7] is 106%; in experiment [8], 112%; in experiment [9], 106%.
For `Cc1ccc[n+](CCC(N)=O)c1`, the growth was 59.8% in [1]; 102% in [2]; 93.8% in experiment [3]; 87.4% in experiment [4]; 94.7% in experiment [5]; 98.7% in [6]. For the same compound, the growth was 111% in experiment [7], 87.3% in experiment [8] and 97.4% in experiment [9].
In the case of `C/C(Cc1ccccc1)=N\O`, the growth in experiment [1] is 101%; in experiment [2] it was 83.3%; in experiment [3], 107%; in [4] it was 117%; in [5] it was 128%; in experiment [7] it was 105%. For the same compound, in experiment [9], the growth is 107%.
With `CN1C(=O)NC(c2ccc(Cl)cc2)(c2ccc(Cl)cc2)C1=O`, the growth in experiment [2] was 84.2%; in experiment [10], 102%; in experiment [3], 112%; in experiment [4], 96.4%; in experiment [5], 115%; in experiment [6], 91%. Also, the growth is 104% in [7], 90.4% in experiment [8] and 86.8% in experiment [9].
Turning to `Nc1c(Br)cc(O)c2c1C(=O)c1ccccc1C2=O`, the growth in [2] was 84%; in experiment [10] it was 55.6%; in experiment [3], 112%; in experiment [4], 87.4%; in experiment [5], 109%; in [6], 56.3%. Also, the results for the growth in [7], in experiment [8] and in experiment [9] were 96.2%, 88.8% and 89.6%, respectively.
Turning to `Nc1ncnc(Nc2ccccc2)n1`, the growth in experiment [2] is 96.7%; in [10], 106%; in experiment [3] it was 105%; in [4] it was 109%; in experiment [5], 117%; in experiment [6], 102%. The values for the growth in [7], in experiment [8] and in [9] were 117%, 102% and 111%, respectively.
On to `C=C(C)[C@@H]1CC[C@]2(CO)CC[C@]3(C)[C@H](CC[C@@H]4[C@@]5(C)CC[C@H](O)C(C)(C)[C@@H]5CC[C@]43C)[C@@H]12`, for which the growth was 42.6% in experiment [1]; 41.2% in [2]; -21.9% (active) in experiment [3]; 33.7% in experiment [4]; 41.3% in experiment [5]; 35.9% in experiment [6]. For the same compound, the figures for the growth in experiment [7] and in [9] were 64.5% and -43.6% (active), respectively.
For `CCN(Cc1ccc(Cl)c(Cl)c1)c1ccc2nc(N)nc(N)c2c1C`, the growth in experiment [2] is -54% (active); in [10], -59.9% (active); in experiment [3] it was -100% (active); in experiment [4], -88.2% (active); in [5], -97.6% (active); in experiment [6], -79% (active). The growth is -93.2% (active) in [7], -42.5% (active) in experiment [8] and -94.4% (active) in experiment [9].
As to `CCCCNc1ccc(-c2ccc(NCCCC)cc2)cc1`, the growth in [1] is 44.1%; in experiment [2], 61.8%; in [3] it was 90.3%; in experiment [4] it was 63.5%; in [5], 94.5%; in experiment [6] it was 78%. In addition, the figures for the growth in experiment [8] and in experiment [9] were 84.2% and 79.3%, respectively.
On to `O=c1n(CC2CO2)c(=O)n(CC2CO2)n1CC1CO1` (stereo not drawn), for which the growth in experiment [2] was 57.5%; in [10] it was 75%; in experiment [3] it was 130%; in [4], 85.2%; in [5] it was 49.2%; in experiment [6] it was -4.87% (active). In addition, the values for the growth in experiment [7], in [8] and in experiment [9] were 72.7%, 90.5% and 65.5%, respectively.
As to `NCC(O)C(O)C(O)C(O)CO` (stereo not drawn), the growth in experiment [1] was 96.6%; in experiment [10] it was 100%; in experiment [3], 107%; in experiment [5] it was 86.1%; in experiment [6], 101%; in experiment [7], 101%. For the same compound, the growth is 97.1% in [8] and 102% in [9].

The record behind these values is PubChem BioAssay (NCI).
